Laboratory results published in PubChem BioAssay (NCATS).
Values joined by “and” are separate entries in the source; they are usually repeats but may differ in a detail not shown here. Equal values may be shown once. Records with an inconclusive call do not appear. A call without a number means that no potency is given here. Active and inactive are the calls of the source. Calls follow the shape of the dose curve; as a rule, active = well fitted curve in the direction sought with a large enough effect; inconclusive = small, poorly fitted or top-dose-only effect, or another doubt; inactive = no such curve, though single readings can be large; an effect the other way counts as inactive or inconclusive.

Legend:
[1] = P-glycoprotein substrates identified in KB-3-1 adenocarcinoma cell line, qHTS therapeutic library screen (AID 1346986); details: KB-3-1 parental cells viability, CellTiter-Glo, 72 h; series mostly up to 44.5 µM; also: nearly all actives have a fitted effect of over 60% in size;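 also: potency is for cytotoxicity meaning loss of cell viability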
Summary of the method: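 Dose-response cytotoxicity, KB-3-1 vs P-gp-high KB-8-5-11, no colchicine in assay medium. Read: CellTiter-Glo at 72 h.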

[2] = P-glycoprotein substrates identified in KB-8-5-11 adenocarcinoma cell line, qHTS therapeutic library screen (AID 1346987); details: KB-8-5-11 (P-gp overexpressing) viability, CellTiter-Glo, 72 h; series mostly up to 44.5 µM; also: nearly all actives have a fitted effect of over 65% in size
Summary of the method: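 In this qHTS, P-gp-rich KB-8-5-11 cells received library compounds across a concentration range. Viability was quantified by luminescence after 72 h at 37 degree C.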
Potency is read from the fitted curve at half-maximal effect.

CC(=O)OC[C@]12[C@H](OC(C)=O)C(=O)[C@@H]3[C@@H](OC(C)=O)[C@@]14O[C@@]3(C)COC(=O)c1cccnc1[C@@H](C)[C@H](C)C(=O)O[C@@H]([C@H](OC(C)=O)[C@@H]2OC(C)=O)[C@]4(C)O
Potency [1]: inactive
Potency [2]: inactive

COc1ccc2c(c1)O[C@H](O[C@@H]1O[C@H](CO)[C@@H](O)[C@H](O)[C@H]1O)C(=O)N2
Potency [1]: inactive
Potency [2]: inactive

CC(=O)c1c(C)cc(O)cc1O[C@@H]1O[C@H](CO)[C@@H](O)[C@H](O)[C@H]1O
Potency [1]: inactive
Potency [2]: inactive

c1ccc(Nc2nc3c(s2)CCCc2[nH]ncc2-3)nc1
Potency [1]: inactive
Potency [2]: inactive

COCCN(C)Cc1ccc2nc3sc(C(=O)N(C)C4CCCCC4)cn3c2c1
Potency [1]: inactive
Potency [2]: inactive

C/C=C1/[C@H](O[C@@H]2O[C@H](CO)[C@@H](O)[C@H](O)[C@H]2O)OC=C(C(=O)OC)[C@H]1CC(=O)O[C@@H]1O[C@H](CO)[C@@H](O)[C@H](O)[C@H]1O
Potency [1]: inactive
Potency [2]: inactive

COCC(=O)N1CCc2cc(-c3csc(NC(=O)c4cc(OC)cc(OC)c4)n3)ccc21
Potency [1]: inactive
Potency [2]: inactive

CC(=O)OC1C=C(C(=O)O)C2(CO)CCC(C)C(C)(CCc3ccoc3)C2C1 (stereo not given)
Potency [1]: inactive
Potency [2]: inactive

O=C(NCc1ccc(OC(F)(F)F)cc1)C1c2ccccc2C(=O)N1C1CCOCC1 (stereo not given)
Potency [1]: inactive
Potency [2]: inactive

CC(=O)c1cnc2ccc(-c3cc(Cl)c(O)c(Cl)c3)nc2c1NC1CCC(CN(C)C)CC1 (stereo not given)
Potency [1]: 13 nM (active)
Potency [2]: 119 nM (active) and 23.1 nM (active)
